Screens from PubChem BioAssay.
This is a sample that favours compounds with a hit; in the whole collection about 12% have one here.
PLK1 PBD block: blocks phosphopeptide binding to human PLK1 polo-box domain. P53350. Potency, µM, most hits filed as inhibitors. Plk1 PBD binding of FITC phosphopeptide, fluorescence polarization. actives 2.8% (n = 360,000). AID 720504; further: series mostly up to about 57 µM; nearly all actives have a fitted effect of over 65% in size
HP1b chromo inh: inhibitors of HP1-beta chromodomain binding to methylated histone tails; P83916; AlphaScreen HP1-beta / biotin-H3K9me3 peptide binding; Potency, µM (doses to about 114 µM), most hits filed as inhibitors; actives 0.56% (n = 390,000); AID 540317; further: nearly all actives have a fitted effect of over 70% in size
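AlphaScreen: HP1-beta (50 nM) preformed 30 min with biotin-H3(1-18)K9me3 peptide (50 nM) in PBS pH 7.4, 0.01% Tween-20. Compound added for 30 min at RT, then streptavidin donor/nickel chelate acceptor beads (10 ug/mL) for 30 min.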
JMJD2A Tudor: inhibitors of human JMJD2A Tudor domain | O75164 | AlphaScreen JMJD2A-Tudor / H3K4me3 peptide binding | Potency, µM (series often up to 114 µM), most hits filed as inhibitors | actives 4.4% (n = 390,000) | AID 504339; further: nearly all actives have a fitted effect of over 50% in size
G9a inh: inhibitors of human histone lysine methyltransferase G9a; G9a H3K9 monomethylation, AlphaScreen, 2 h; Potency, µM (titrated, usually from 102 µM), most hits filed as inhibitors; actives 8.8% (n = 350,000); AID 504332; further: nearly all actives have a fitted effect of over 75% in size
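Using a bead-based AlphaScreen, monomethylated H3K9 product from 2 h room-temperature reactions (G9a 20 nM, peptide 500 nM, SAM 20 uM) was detected with 0.5 ug/mL rabbit anti-H3K9me1 antibody.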
Sfp PPTase inh: inhibitors of Bacillus subtilis Sfp phosphopantetheinyl transferase. actives 3.5% (n = 310,000). Biochemical Sfp PPTase activity, qHTS. Potency, µM, most hits filed as inhibitors. Q9F4F7;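 further: the enzyme is Sfp with the accession as filed and its product quenches rhodamine fluorescence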
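Compounds were incubated with enzyme (final 15 nM) for 15 min at room temperature before substrate addition started the reaction. Fluorescence at 525 nm excitation, 598 nm emission was recorded immediately and after 30 minutes.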
BAZ2B inh: BAZ2B (human) inhibition | Q9UIF8 | AlphaScreen BAZ2B-H3K14Ac peptide displacement | Potency, µM (series often up to 114 µM), usual class: inhibitors | actives 4.4% (n = 360,000) | AID 504333; further: nearly all actives have a fitted effect of over 60% in size
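AlphaScreen luminescence quantifies BAZ2B engagement of H3K14Ac peptide; the protein and biotinylated peptide are both at 50 nM final, buffer PBS pH 7.4 with 0.01% Tween-20, all steps at room temperature.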
A number is an active result; 0 = inactive; ? = inconclusive; - = no result given; [ ] = remark or other dose. The call rests on the fitted dose curve; in most records, active means well fitted curve in the direction sought with a large enough effect; inconclusive means small, poorly fitted or top-dose-only effect, or another doubt; inactive means no such curve, though single readings can be large; an effect the other way counts as inactive or inconclusive.

SMILES	PLK1 PBD block	HP1b chromo inh	JMJD2A Tudor	G9a inh	Sfp PPTase inh	BAZ2B inh
BrC(/C=N/N1CCN(Cc2ccccc2)CC1)=C/c1ccccc1	0	0	39.8µM	?	0	?
CN1c2cc3c(cc2N=C(c2ccc(C(=O)O)cc2)c2ccccc21)C(C)(C)CCC3(C)C	-	-	-	-	0	-
COc1ccc(Br)cc1C1NC(c2ccc3c(c2)OCO3)=CC(c2ccccc2O)N1 (stereo unspecified)	-	0	0	-	-	-
COc1ccc(F)cc1S(=O)(=O)N1CCc2ccccc2C1	0	-	-	-	-	-
Cc1nnc(SCC(=O)c2cc(C)n(-c3ccc4c(c3)OCO4)c2C)s1	0	0	?	?	0	44.7µM
COc1cc(OC)c2c(-c3ccccc3)cc(=O)oc2c1C(CCN1CCCC(C)C1)c1ccc(N(C)C)cc1 (stereo unspecified)	0	?	11µM	?	?	16µM
CC[n+]1c(/C=C/c2ccc(OC(C)=O)c(OC)c2)ccc2ccccc21	0	0	?	25.1µM	0	0
O=C(CNCc1ccccc1Cl)Nc1ccc2c(c1)OCCO2	0	?	28µM	-	0	56µM
CC(C)CN(C(=O)COC(=O)c1cc2c(s1)CCC2)C1CCS(=O)(=O)C1 (stereo unspecified)	?	0	?	0	0	56µM
COc1ccc(NC(=S)N2CCN(Cc3ccco3)CC2)c(OC)c1	0	0	0	0	0	0
CN(C(=O)Cn1cnc2ccccc2c1=O)C1CCS(=O)(=O)C1 (stereo unspecified)	0	0	0	0	-	0
COC(=O)c1ccc(/C=C/C(=O)c2ccc(OC)cc2)cc1	0	0	100µM	0	0	0
Cc1ccc(/C=N/n2c(-c3cccnc3)n[nH]c2=S)o1	0	0	5.01µM	28.2µM	56.2µM	?
Cc1cc(C)c([N+](=O)[O-])cc1-c1ccc(/C=N/c2c(-c3ccco3)nc3ccccn23)o1	0	?	6.3µM	0[0.501 µM]	?	10µM
CN(C)c1ccc(CNC(=O)CCn2c(=O)c3cccn3c3ccc(F)cc32)cc1	-	0	0	0	-	0
CCN(CC)c1cnn(C/C(=N\OC)c2ccc(Cl)cc2)c(=O)c1Br	0	0	0	0	0	0
CCc1ccc(NC2CC(=O)N(CCc3ccc(OC)c(OC)c3)C2=O)cc1 (stereo unspecified)	26.7µM	?	?	50.1µM	0	0
Cc1ccc(S(=O)(=O)N(C(=O)c2ccncc2)c2ccc(OC(=O)c3ccncc3)cc2)cc1	0	0	0	?	0	0
CCOc1ccc(C(=O)Nc2ccc(CN3CCOCC3)cc2)cc1Br	29.9µM	0	?	0	0	0
Cc1ccc(C(=O)Nc2cccc(-c3nc4ccccc4o3)c2)c(Cl)c1	-	0	0	0	-	0
COc1ccc(OC)c(NC(=O)C2C3CCC(C3=C(C)C)C2C(=O)O)c1 (stereo unspecified)	0	0	?	8.91µM	39.8µM	0
Cc1ccc(NNC(=O)c2cc(C(C)(C)C)nn2Cc2ccccc2)cc1	0	?	70.8µM	3.55µM	0	0
N#C/C(=C/c1cn[nH]c1-c1ccc(Br)cc1)C(=O)O	0	0	0	0	0	0
Cn1c(=O)c2cc(NC(=O)NCc3ccccc3)ccc2n1C/C=C/c1ccccc1	0	-	-	-	-	-
Cc1ccc(S(=O)(=O)/C(C#N)=C/c2c(N3CCN(C)CC3)nc3c(C)cccn3c2=O)cc1	0	0	?	45µM	0	?
SMILES	PLK1 PBD block	HP1b chromo inh	JMJD2A Tudor	G9a inh	Sfp PPTase inh	BAZ2B inh
Cc1ccc(/C=C/S(=O)(=O)NCC(=O)OCC(=O)Nc2c(F)cccc2F)cc1	0	0	0	20µM	-	0
O=C(N/N=C/c1ccccc1F)C(=O)N1CCCCCC1	0	0	0	0	0	0
CCOc1cc(CNCc2ccccc2)ccc1OCC(=O)NC1CCCCC1	0	0	0	0	0	0
C=CCOc1ccc(C2C(C(=O)c3ccco3)=C(O)C(=O)N2c2nnc(C)s2)cc1 (stereo unspecified)	21µM	0	28µM	0[12.7 µM]	7.1µM	79µM
COc1cc(OC)cc(C(=O)NCC(=O)OCC(=O)c2ccc3c(c2)-c2ccccc2C3)c1	0	0	0	35µM	0	0
COC(=O)C[C@H]1C[C@@H]2c3cc(NC(=O)NC4CCCC4)ccc3O[C@@H]2[C@@H](CO)O1	0	-	-	-	-	-
Nc1ccc2nc(-c3ccc(-c4nc5ccc(N)cc5[nH]4)cc3)[nH]c2c1	0	0	0	0	0	?
O=C(O)c1ccccc1C(=O)NNc1ccc(Cl)cc1	0	0	0	?	0	0
